Data taken from PubChem BioAssay AID652254 (National Center for Advancing Translational Sciences (NCATS), 2013).
Activity calls are given as the source filed them.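 The calls were made as follows: active = potency for halving colony growth of 5 µM or lower; inconclusive = potency above 5 µM but below 10 µM; inactive = potency of 10 µM or higher.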

Test: qHTS for Inhibitors of Ubiquitin-specific Protease USP2a Using CHOP2 as the Reporter: Clonogenic Assay
Settings: clonogenic colony formation, crystal violet, 10 days
Excerpt: Homeostasis of cellular proteins is maintained through a combination of synthesis and degradation. The pathway that accounts for the majority of protein degradation is the ubiquitin-proteasomal pathway. Ubiquitin (Ub) is highly conserved in all cells and the generation of a multi-Ub chain typically targets proteins for degradation by the proteasome. However, ubiquitination is highly reversible and dynamic. Deubiquitination, the reverse process, is catalyzed through the action of enzymes referred to as isopeptidases or deubiquitinating enzymes (DUBs). This group of enzymes is collectively responsible for maintaining adequate pools of free ubiquitin and regulating the ubiquitination status of cellular proteins. […] To further visualize and quantitate the effect of compounds on cell proliferation, a colony forming or clonogenic assay was performed in 6-well plates using HCT116 cells. […] The colonies were visualized on the Typhoon imager (GE) using Cy5 detection, and quantitated with the associated software. […]
2 mL 300 cells/well were dispensed into a 6-well plate in DMEM with 10% FBS and 1% Pen-Strep and then incubated for 48 hours at 37 deg C, 5% CO2. […] The plate is dried overnight and then read on a GE Typhoon FLA 9500 in end-point mode (Ex 635, Em Long-Pass Red Filter)
In the case of `Cc1ccc(S(=O)(=O)Nc2cc(C(F)(F)F)ccc2C(=O)Nc2nc(-c3ccccc3)cs2)cc1`, the Potency is reported as 3.6 µM (active).
